{"source": "the supplement of paper PMC11001985"}
{"target": "WLS (lysine site: K217) (UniProt Q5T9L3)", "sequence (Q5T9L3 whole entry)": "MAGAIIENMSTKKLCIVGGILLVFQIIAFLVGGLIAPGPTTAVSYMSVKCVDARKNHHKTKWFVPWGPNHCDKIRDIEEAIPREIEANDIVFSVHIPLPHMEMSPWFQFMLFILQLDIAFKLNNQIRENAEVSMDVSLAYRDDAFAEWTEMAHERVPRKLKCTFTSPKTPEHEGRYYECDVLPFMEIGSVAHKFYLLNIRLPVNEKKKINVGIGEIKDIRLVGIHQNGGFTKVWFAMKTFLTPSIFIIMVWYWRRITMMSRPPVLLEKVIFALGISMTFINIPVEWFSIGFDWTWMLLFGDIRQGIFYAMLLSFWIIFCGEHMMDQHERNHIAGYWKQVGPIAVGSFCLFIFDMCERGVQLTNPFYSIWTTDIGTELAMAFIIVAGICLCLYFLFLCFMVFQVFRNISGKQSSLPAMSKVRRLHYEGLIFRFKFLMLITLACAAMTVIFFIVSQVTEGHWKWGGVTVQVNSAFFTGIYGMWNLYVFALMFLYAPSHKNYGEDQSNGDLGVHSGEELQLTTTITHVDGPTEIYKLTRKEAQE", "experiment": "lysine labeling ratio R10:1 (500 µM / 50 µM probe), SILAC-ABPP in living cells; higher = lower intrinsic lysine reactivity toward the probe, active = 2 or less", "settings": "HeLa; probe concentrations 500 vs 50 µM", "method": "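Living HeLa cells (SILAC light/heavy) in PBS at room temperature were labeled with 50 µM versus 500 µM of the lysine-reactive, reductant-cleavable probe OPA-S-S-alkyne (SILAC labeling time not stated). Probe-modified peptides were CuAAC-biotinylated, captured on neutravidin and eluted with DTT/IAA, then quantified by LC-MS/MS. R = median peptide ratio per lysine (500/50 µM), combined over 3 forward and 3 reverse SILAC replicates. Ratios are capped at 20; R < 2 = hyper-reactive.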"}
{"smiles": "C#CCNC(=O)CCSSCCC(=O)NCCc1ccc(C=O)c(C=O)c1", "lysine labeling ratio R10:1": "2.13 (inactive)"}
